# Measured values reported in PubChem BioAssay (NCATS).
# A number with no mark means an inactive call. Records with an inconclusive call do not appear. A call without a number means that no potency is given here. Active and inactive are the calls of the source. Unless noted, calls come from the whole dose curve; as a rule, active = well fitted curve in the direction sought with a large enough effect; inconclusive = small, poorly fitted or top-dose-only effect, or another doubt; inactive = no such curve, though single readings can be large; an effect the other way counts as inactive or inconclusive.
# Experiments:
# [1] = target: Lysosomal acid glucosylceramidase (Homo sapiens) (UniProt P04062); assay: Glucocerebrosidase-p2 (AID 348; in the data active = potency below about 10 µM; note: potency is the fitted concentration of half-maximal effect); conditions: purified GBA, blue fluorogenic substrate, 40 min
# Sequence of Lysosomal acid glucosylceramidase (Homo sapiens) (P04062 whole entry, looked up): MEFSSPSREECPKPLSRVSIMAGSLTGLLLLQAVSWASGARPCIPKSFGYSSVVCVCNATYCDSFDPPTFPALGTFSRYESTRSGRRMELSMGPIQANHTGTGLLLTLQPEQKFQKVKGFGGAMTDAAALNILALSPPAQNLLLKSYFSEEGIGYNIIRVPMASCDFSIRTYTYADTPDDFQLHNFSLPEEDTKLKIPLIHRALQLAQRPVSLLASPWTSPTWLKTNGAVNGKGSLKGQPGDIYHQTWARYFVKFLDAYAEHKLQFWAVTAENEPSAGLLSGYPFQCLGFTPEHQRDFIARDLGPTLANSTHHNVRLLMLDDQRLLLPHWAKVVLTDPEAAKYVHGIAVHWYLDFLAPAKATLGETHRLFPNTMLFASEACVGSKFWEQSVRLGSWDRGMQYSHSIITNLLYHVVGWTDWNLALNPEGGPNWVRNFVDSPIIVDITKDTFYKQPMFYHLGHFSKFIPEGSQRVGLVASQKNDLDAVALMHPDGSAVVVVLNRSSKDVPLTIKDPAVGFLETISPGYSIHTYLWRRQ
# How it was run: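 Compounds titrated from 0.6 nM upwards against 0.2 nM enzyme in pH 5.9 citric acid/KH2PO4, taurocholate, tween-20; blue fluorogenic substrate 80 uM, 40 min room temperature, stopped and read Ex 365/Em 440 for AC50.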
# [2] = AP1 Signaling Pathway (AID 357; active = well fitted curve in either direction with a large enough effect, not every such curve was filed as active); conditions: ME-180 AP-1-bla reporter, EGF-induced, beta-lactamase ratio, 5 h; at 7.69 µM (top of the series) unless noted
# How it was run: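 Modulation of EGF-driven AP-1 transcription was assessed with a beta-lactamase reporter in ME-180 cells. Compound and EC50 EGF were co-incubated 5 hours at 37 °C before 2.5-hour CCF4 loading at room temperature and dual-emission reading.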
# [3] = target: Cytochrome P450 1A2 (Homo sapiens) (UniProt P05177); assay: p450-cyp1a2 (AID 410; calls by dose curve; note: potency is the fitted concentration of half-maximal effect)
# Sequence of Cytochrome P450 1A2 (Homo sapiens) (P05177 whole entry, looked up): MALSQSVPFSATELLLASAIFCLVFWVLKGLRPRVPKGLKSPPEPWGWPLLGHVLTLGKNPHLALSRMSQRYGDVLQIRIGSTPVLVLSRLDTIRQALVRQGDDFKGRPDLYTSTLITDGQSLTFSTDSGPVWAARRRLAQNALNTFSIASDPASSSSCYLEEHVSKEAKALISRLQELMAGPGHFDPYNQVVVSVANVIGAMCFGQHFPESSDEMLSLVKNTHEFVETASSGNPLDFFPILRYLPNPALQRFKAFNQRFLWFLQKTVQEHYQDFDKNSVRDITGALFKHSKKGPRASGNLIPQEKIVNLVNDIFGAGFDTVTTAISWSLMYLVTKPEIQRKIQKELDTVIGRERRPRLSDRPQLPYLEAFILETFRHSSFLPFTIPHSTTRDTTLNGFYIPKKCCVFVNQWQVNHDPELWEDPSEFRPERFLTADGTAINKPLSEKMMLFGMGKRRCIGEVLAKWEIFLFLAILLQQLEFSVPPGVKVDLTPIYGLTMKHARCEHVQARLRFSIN
# How it was run: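 Inhibition was calculated relative to 57 uM furafylline (full inhibition). The reaction used human CYP1A2 at 20nM with Luciferin-ME at its Km, 100uM, driven by an NADPH-regenerating system for 60 min at room temperature.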
# [4] = NFAT Signaling Pathway (AID 444; active = well fitted curve in either direction with a large enough effect, not every such curve was filed as active;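 note: carbachol stimulus at about its EC50 of 1 µM final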); conditions: Jurkat NFAT-bla M1, carbachol, beta-lactamase ratio, 5 h; at 7.69 µM (top of the series) unless noted
# How it was run: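 Read-out: CCF4 FRET ratio (460 nm/530 nm) after 1 h RT dye loading, used for %activity and AC50 from titration series. Cells: Jurkat NFAT-β-lactamase/M1 line, treated with compound plus 1 uM carbachol for 5 h, 37 °C.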
# [5] = Stat Signaling Pathway (AID 446; active = well fitted curve in either direction with a large enough effect, not every such curve was filed as active;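 note: ME-180 cervical cancer cells given 40 pM IL-6 alongside compound; SIE-controlled beta-lactamase reporter measured as 460/530 nm FRET emission ratio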); conditions: ME-180 SIE beta-lactamase reporter, IL-6 stimulated, 5 h; at 7.69 µM (top of the series) unless noted
# How it was run: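 ME-180 cells carrying a SIE-driven beta-lactamase reporter are stimulated with 40 pM IL-6 for 5 h at 37C in the presence of compound. The 460/530 nm FRET substrate ratio is read after 2.5 h at RT. Data are normalised to 300 pM IL-6 and to 125 nM JAK inhibitor controls.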
# [6] = target: Glucocorticoid receptor (Homo sapiens) (UniProt P04150); assay: GR-GFP Redistribution (AID 450;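 active = compounds whose dose series gives a full or clear partial fitted curve of increased nuclear translocation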; note: potency is the fitted concentration of half-maximal effect); conditions: U2OS GR-GFP nuclear translocation, laser cytometry, 2 h
# Sequence of Glucocorticoid receptor (Homo sapiens) (P04150 whole entry, looked up, the tested form may be a part): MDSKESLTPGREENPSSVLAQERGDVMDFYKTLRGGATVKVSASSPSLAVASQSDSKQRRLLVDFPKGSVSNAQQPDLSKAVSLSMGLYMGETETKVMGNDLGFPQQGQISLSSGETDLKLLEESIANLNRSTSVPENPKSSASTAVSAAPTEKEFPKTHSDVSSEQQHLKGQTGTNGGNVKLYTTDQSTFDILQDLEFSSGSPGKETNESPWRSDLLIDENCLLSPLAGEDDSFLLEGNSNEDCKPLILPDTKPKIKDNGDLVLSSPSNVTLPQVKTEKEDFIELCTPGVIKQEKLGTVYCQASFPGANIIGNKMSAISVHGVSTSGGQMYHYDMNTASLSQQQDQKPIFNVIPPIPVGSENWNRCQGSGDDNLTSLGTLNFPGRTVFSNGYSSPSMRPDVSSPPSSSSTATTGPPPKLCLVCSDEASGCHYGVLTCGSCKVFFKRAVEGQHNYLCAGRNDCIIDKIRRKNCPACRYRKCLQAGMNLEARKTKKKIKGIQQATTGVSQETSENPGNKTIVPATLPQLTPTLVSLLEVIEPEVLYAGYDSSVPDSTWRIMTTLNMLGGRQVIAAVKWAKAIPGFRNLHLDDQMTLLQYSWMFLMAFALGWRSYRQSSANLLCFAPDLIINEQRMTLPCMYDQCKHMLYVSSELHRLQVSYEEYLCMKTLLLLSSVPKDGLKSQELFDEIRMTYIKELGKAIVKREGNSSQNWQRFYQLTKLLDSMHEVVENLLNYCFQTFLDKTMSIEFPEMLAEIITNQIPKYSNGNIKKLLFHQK
# [7] = target: Glucocorticoid receptor (Homo sapiens) (UniProt P04150); assay: GR-EFC Redistribution (AID 451; calls by dose curve; note: potency is the fitted concentration of half-maximal effect); conditions: CHO-K1 GR-EFC translocation, beta-gal luminescence, 2 h
# How it was run: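 Translocation of GR-ED fusion to nuclear EA restores b-gal, read by luminescence after 1 h room-temperature detection. Engineered CHO-K1 biosensor cells, 1,000/well, exposed 2 h at 37 C to titrations up to 46 uM final.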
# [8] = target: Mitogen-activated protein kinase 10 (Mus musculus) (UniProt Q61831); assay: JNK3 AlphaScreen Assay (AID 530; active = well fitted curve in either direction with a large enough effect, not every such curve was filed as active;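 note: kinase came from lysate of stimulated human HepG2 cells; signal reports phosphorylation of biotinylated GST-cJun 1-79 at Ser73 with 10 µM ATP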)
# How it was run: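 Room-temperature AlphaScreen kinase assay; pre-activated HepG2 lysate as JNK3 source, biotin-GST-cJun(1-79) substrate, 10 uM ATP, compound 15 min preincubation.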
# [9] = target: 3',5'-cyclic-AMP phosphodiesterase 4B (Homo sapiens) (UniProt Q07343); assay: qHTS Assay for Inhibitors of PDE-IV (AID 607; active = well fitted activation curve with a large enough effect in the main read-out, with a control signal flat, not every such curve was filed as active)
# Sequence of 3',5'-cyclic-AMP phosphodiesterase 4B (Homo sapiens) (Q07343 whole entry, looked up): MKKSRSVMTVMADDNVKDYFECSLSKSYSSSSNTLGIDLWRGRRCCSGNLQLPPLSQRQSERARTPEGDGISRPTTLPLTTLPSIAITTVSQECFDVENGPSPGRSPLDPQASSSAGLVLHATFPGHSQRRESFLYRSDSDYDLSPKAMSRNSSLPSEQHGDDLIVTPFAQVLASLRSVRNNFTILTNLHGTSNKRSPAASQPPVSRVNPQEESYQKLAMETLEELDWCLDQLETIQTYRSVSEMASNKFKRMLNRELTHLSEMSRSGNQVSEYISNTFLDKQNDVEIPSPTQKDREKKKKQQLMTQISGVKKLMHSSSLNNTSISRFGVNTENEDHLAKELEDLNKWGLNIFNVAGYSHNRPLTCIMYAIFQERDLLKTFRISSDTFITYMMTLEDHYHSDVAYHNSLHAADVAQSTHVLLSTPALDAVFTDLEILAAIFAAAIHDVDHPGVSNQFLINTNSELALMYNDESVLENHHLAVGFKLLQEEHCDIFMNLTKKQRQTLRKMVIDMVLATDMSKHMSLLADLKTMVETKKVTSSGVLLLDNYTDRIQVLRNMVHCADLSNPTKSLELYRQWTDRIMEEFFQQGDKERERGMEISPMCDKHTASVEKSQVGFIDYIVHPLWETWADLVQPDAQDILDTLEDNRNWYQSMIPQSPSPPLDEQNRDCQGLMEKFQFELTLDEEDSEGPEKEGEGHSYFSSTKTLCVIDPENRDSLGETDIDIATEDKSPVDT
# How it was run: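 HEK293 ACTOne cells with CNG channel (1000/well), endogenous PDE4; membrane potential dye, compounds up to 22.9 uM final. Fluorescence Ex 535/Em 590; RO 20-1724 (100 uM final) as reference.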
# [10] = target: Dual specificity protein kinase CLK4 (Homo sapiens) (UniProt Q9HAZ1); assay: qHTS Assay for Inhibitors of CDC-like Kinase 4 (Kinase-Glo Assay) (AID 1770); note: nearly all actives have a fitted effect of over 65% in size
# Sequence of Dual specificity protein kinase CLK4 (Homo sapiens) (Q9HAZ1 whole entry, looked up): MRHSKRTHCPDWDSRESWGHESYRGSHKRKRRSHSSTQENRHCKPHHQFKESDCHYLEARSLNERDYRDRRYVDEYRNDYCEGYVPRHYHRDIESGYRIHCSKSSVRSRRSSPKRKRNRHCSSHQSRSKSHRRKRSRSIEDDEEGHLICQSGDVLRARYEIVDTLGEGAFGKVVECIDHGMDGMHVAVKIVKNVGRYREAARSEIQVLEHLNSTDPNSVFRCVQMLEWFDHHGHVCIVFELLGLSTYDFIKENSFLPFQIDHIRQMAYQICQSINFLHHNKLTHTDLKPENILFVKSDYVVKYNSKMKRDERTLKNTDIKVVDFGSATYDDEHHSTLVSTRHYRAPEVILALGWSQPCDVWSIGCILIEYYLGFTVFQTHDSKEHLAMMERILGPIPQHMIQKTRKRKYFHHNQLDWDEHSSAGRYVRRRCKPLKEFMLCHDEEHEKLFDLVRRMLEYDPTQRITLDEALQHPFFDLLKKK
# How it was run: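 Recombinant human Clk4 (25 nM) phosphorylated RS repeat peptide (100 uM) with 1 uM ATP in Tris pH 7.5/MgCl2/EGTA/DTT/Triton buffer for 4.5 h at room temperature. Residual ATP was quantified by Kinase-Glo luciferase luminescence.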
# [11] = target: Dual specificity protein kinase CLK4 (Homo sapiens) (UniProt Q9HAZ1); assay: qHTS Assay for Inhibitors of CDC-like Kinase 4 (ADP-Glo Assay) (AID 1771); note: nearly all actives have a fitted effect of over 70% in size
# How it was run: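 Kinase reaction: Clk4 at 25 nM, RS repeat peptide substrate at 100 uM, ATP at 1 uM, 1 hr, room temperature. Product ADP detected as luciferase signal via ADP-Glo.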
# [12] = target: Dual specificity protein kinase CLK4 (Homo sapiens) (UniProt Q9HAZ1); assay: qHTS Assay for Inhibitors of CDC-like Kinase 4 (ADP-FP Assay) (AID 1795); note: nearly all actives have a fitted effect of over 60% in size
# How it was run: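 Recombinant human Clk4 (6.25 nM) phosphorylated RS repeat peptide (100 uM) with 1 uM ATP in Tris pH 7.5/MgCl2/EGTA/DTT/Triton buffer for one hour. ADP was quantified by Transcreener competitive fluorescence polarization against an ADP calibration curve.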
# [13] = target: Ubiquitin carboxyl-terminal hydrolase 1 (Homo sapiens) (UniProt O94782); assay: Inhibitors of USP1/UAF1: Pilot qHTS (AID 504865);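 note: rhodamine fluorescence freed from ubiquitin-rhodamine substrate followed over time; top concentration of the series differs between compounds; nearly all actives have a fitted effect of over 35% in size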
# Sequence of Ubiquitin carboxyl-terminal hydrolase 1 (Homo sapiens) (O94782 whole entry, looked up): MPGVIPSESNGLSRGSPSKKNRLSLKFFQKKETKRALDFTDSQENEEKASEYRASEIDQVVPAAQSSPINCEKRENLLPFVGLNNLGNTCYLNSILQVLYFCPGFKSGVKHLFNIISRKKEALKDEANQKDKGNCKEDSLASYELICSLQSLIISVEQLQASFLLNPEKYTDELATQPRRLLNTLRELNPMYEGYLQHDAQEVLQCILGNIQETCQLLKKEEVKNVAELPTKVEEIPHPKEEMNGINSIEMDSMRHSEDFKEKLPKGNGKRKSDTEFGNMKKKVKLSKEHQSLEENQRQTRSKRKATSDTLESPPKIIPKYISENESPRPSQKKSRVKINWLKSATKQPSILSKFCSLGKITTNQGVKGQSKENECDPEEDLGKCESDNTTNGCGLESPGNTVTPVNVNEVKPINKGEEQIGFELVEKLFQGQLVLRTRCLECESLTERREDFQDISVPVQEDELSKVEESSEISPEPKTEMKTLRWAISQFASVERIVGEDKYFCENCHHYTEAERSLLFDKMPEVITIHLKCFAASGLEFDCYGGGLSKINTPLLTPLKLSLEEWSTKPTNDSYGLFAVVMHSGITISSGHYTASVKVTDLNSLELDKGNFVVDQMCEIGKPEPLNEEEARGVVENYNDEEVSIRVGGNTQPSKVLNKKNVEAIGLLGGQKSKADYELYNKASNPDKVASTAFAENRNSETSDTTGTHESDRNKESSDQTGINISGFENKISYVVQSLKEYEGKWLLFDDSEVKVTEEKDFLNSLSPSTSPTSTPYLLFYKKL
# How it was run: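 USP1/UAF1 complex (1nM) preincubated with compound 15 min at room temperature, then Ub-Rho substrate (150nM final) added. Fluorescence read kinetically at 480/540 nm, 6 reads every 60 seconds. Buffer: 50mM HEPES pH 7.8, 0.5mM EDTA, 0.1 mg/ml BSA, 1mM TCEP, 0.01% Tween-20.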
# [14] = Primary qHTS for small molecule stabilizers of the endoplasmic reticulum resident proteome: Secreted ER Calcium Modulated Protein (SERCaMP) assay (AID 1508630)
# How it was run: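 GLuc-SERCaMP-expressing SH-SY5Y cells, pretreated 16 h with compound, are challenged with thapsigargin to empty ER calcium stores; after 4 h, coelenterazine is added directly to the medium and luminescence is imaged.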
# [15] = target: Rap guanine nucleotide exchange factor 3 (Homo sapiens) (UniProt O95398); assay: Confirmatory qHTS for agonist of cAMP-regulated guanine nucleotide exchange factor 3 (EPAC1) (AID 1645881);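 note: EPAC1 catalysed release of BODIPY-GDP from Rap1B seen as fluorescence loss; nearly all actives have a fitted effect of over 75% in size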
# Sequence of Rap guanine nucleotide exchange factor 3 (Homo sapiens) (O95398 whole entry, looked up): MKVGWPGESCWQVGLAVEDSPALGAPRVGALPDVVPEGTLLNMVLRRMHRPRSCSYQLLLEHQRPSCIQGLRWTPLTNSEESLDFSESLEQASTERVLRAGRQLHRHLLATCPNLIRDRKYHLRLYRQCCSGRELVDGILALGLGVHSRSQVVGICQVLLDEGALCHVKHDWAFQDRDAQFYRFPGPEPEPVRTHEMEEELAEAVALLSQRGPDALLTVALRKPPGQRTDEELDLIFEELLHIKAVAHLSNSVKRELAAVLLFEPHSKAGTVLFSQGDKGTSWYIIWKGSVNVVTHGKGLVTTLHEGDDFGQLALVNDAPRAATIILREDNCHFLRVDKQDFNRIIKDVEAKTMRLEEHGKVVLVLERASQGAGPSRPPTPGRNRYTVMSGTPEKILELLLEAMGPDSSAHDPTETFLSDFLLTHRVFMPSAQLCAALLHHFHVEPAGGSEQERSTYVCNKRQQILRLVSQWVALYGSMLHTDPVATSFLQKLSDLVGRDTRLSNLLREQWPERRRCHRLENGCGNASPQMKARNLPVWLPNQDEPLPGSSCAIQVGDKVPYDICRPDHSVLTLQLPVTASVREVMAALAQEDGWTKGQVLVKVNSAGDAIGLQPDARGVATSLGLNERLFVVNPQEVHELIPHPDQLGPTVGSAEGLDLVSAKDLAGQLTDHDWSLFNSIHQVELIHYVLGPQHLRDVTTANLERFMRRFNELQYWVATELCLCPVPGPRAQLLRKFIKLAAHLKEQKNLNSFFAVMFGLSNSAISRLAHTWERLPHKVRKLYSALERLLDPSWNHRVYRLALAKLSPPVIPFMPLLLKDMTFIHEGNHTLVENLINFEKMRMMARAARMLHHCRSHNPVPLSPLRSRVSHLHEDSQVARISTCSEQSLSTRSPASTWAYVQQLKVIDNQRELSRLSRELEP
# [16] = target: Rap guanine nucleotide exchange factor 4 (Homo sapiens) (UniProt Q8WZA2); assay: Confirmatory qHTS for agonist of cAMP-regulated guanine nucleotide exchange factor 4 (EPAC2) (AID 1645884);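 note: nucleotide exchange releases bodipy-GDP from Rap1 and this lowers its fluorescence; nearly all actives have a fitted effect of over 65% in size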
# [17] = target: Cytochrome P450 3A4 (Homo sapiens) (UniProt P08684); assay: qHTS Assay for Inhibitors and Substrates of Cytochrome P450 3A4 (AID 884); note: potency is the fitted concentration of half-maximal effect; nearly all actives have a fitted effect of over 50% in size
# How it was run: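 20 nM human CYP3A4 with 25 uM Luciferin-PPXE (at KM) in 200 mM KPO4, preincubated 10 min with compound; NADPH regeneration started a 60 min RT reaction. Luciferin detected by luminescence, normalized to 57 uM ketoconazole as full inhibition.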
# [18] = target: Cytochrome P450 3A4 (Homo sapiens) (UniProt P08684); assay: qHTS Assay for Activators of Cytochrome P450 3A4 (AID 885); note: nearly all actives have a fitted effect of over 65% in size
# How it was run: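 Human CYP3A4 (20 nM) with Luciferin-PPXE at 25 uM (its KM) in 200 mM KPO4; 10 min compound preincubation, then NADPH regeneration and 60 min reaction at RT. Luciferin read by luminescence; normalized to 57 uM ketoconazole full inhibition.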
# [19] = target: Cytochrome P450 2C19 (Homo sapiens) (UniProt P33261); assay: qHTS Assay for Inhibitors and Substrates of Cytochrome P450 2C19 (AID 899); note: potency is the fitted concentration of half-maximal effect; nearly all actives have a fitted effect of over 60% in size
# How it was run: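 5nM enzyme + 10uM Luciferin-H EGE (=KM), 50mM KPO4; cpd pin-transferred, 10 min 37C; NADPH regen, 60 min 37C; stopped w/ luciferin detection reagent, 20 min; luminescence. Normalized to 57uM ketoconazole (AC100).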
Structure (SMILES),Potency [1],"activity change, negative = inhibition [2]",Potency [3],"activity change, negative = inhibition [4]","activity, negative = inhibition [5]",Potency [6],Potency [7],Potency [8],Potency [9],Potency [10],Potency [11],Potency [12],Potency [13],outcome [14],Potency [15],Potency [16],Potency [17],Potency [18],Potency [19]
CN(C)c1ncc2nc(-c3cc(F)cc(F)c3)c(=O)n(-c3ccccc3)c2n1,> 11.4 µM,-8.03%,0.316 µM (active),9.84%,12.5%,> 9.22 µM,> 46 µM,inactive,inactive,inactive,inactive,inactive,inactive,inactive,–,–,–,–,–
Cc1nc2cnc(N(C)C)nc2n(-c2ccccc2)c1=O,> 11.4 µM,-7.75%,2 µM (active),9.3%,-16.5%,> 46 µM,> 46 µM,inactive,inactive,inactive,inactive,inactive,inactive,inactive,–,–,–,–,–
Cc1nc2cnc(Oc3cccc(Cl)c3)nc2n(C2CC2)c1=O,> 11.4 µM,-22.3%,6.31 µM (active),-5.3%,-13.7%,> 9.22 µM,> 46 µM,inactive,inactive,inactive,inactive,inactive,inactive,inactive,–,–,–,–,–
COCCn1c(=O)c(-c2cn(C)c3ccccc23)nc2cnc(OCc3ccccc3)nc21,> 11.4 µM,-1.93%,5.01 µM (active),-4.76%,23.6%,> 9.22 µM,> 46 µM,inactive,–,inactive,inactive,inactive,inactive,inactive,–,–,–,–,–
Cc1nc2cnc(Oc3ccccc3)nc2n(C2CC2)c1=O,> 11.4 µM,-5.18%,10 µM (active),-1.18%,-14.1%,> 9.22 µM,> 46 µM,inactive,inactive,inactive,inactive,inactive,inactive,inactive,–,–,–,–,–
O=C(CCCCCN1C(=O)c2cccc3cccc(c23)C1=O)NO,–,–,–,–,–,–,–,–,–,–,–,–,–,inactive,–,–,–,–,–
C=CC(C)(C)c1c2c(c(O)c3c(=O)c4ccc(O)c(O)c4oc13)C=CC(C)(C)O2,–,–,–,–,–,–,–,–,–,–,–,–,–,inactive,inactive,inactive,–,–,–
COc1cccc(Cn2c(=O)c(-c3ccc(Cl)cc3)nc3cnc(OC)nc32)c1,> 11.4 µM,-15.4%,3.98 µM (active),8.55%,4.34%,> 9.22 µM,> 46 µM,inactive,–,inactive,inactive,inactive,inactive,inactive,–,–,–,–,–
O=C(c1csnn1)N1CCC2(CC1)CN(c1cccc(-c3ccccc3)c1)C2,–,-15.1%,12.6 µM (active),-11.3%,–,–,> 46 µM,inactive,inactive,–,–,–,–,inactive,inactive,inactive,–,–,–
COCCn1c(=O)c(-c2cc(F)cc(F)c2)nc2cnc(N(C)C)nc21,> 11.4 µM,3.27%,5.01 µM (active),-6.48%,-2%,> 9.22 µM,> 46 µM,inactive,inactive,inactive,inactive,inactive,inactive,inactive,–,–,–,–,–
CN(C)C(=O)c1ccc(-c2nccc(N(C)Cc3ccco3)n2)cc1,> 11.4 µM,-6.22%,12.6 µM (active),-2.09%,4.76%,> 46 µM,> 46 µM,inactive,inactive,inactive,inactive,inactive,inactive,inactive,–,–,–,–,–
COc1cccc(Nc2ncc3nc(-c4ccccc4)c(=O)n(C)c3n2)c1,> 11.4 µM,-7.32%,3.16 µM (active),-6.92%,4.13%,> 9.22 µM,> 46 µM,inactive,–,inactive,inactive,inactive,inactive,inactive,–,–,–,–,–
CN(C)c1ncc2nc(-c3cccs3)c(=O)n(-c3ccccc3)c2n1,> 11.4 µM,-9.21%,31.6 µM (active),6.03%,21.3%,> 9.22 µM,> 46 µM,inactive,–,inactive,inactive,inactive,inactive,inactive,–,–,–,–,–
COc1ccc(CNc2nc(-c3ccc4c(c3)OCO4)nc3ccccc23)c(OC)c1,> 11.4 µM,0.828%,3.98 µM (active),–,2.14%,> 46 µM,> 46 µM,inactive,inactive,inactive,inactive,inactive,inactive,inactive,inactive,inactive,1.26 µM (active),inactive,7.94 µM (active)
CCNc1ncc2nc(-c3cn(C)c4ccccc34)c(=O)n(C[C@H]3CCCO3)c2n1,> 11.4 µM,-16.7%,10 µM (active),16.3%,9.05%,> 9.22 µM,> 46 µM,inactive,–,inactive,inactive,inactive,inactive,inactive,–,–,–,–,–
